Data as given in PubChem BioAssay AID651965 (National Center for Advancing Translational Sciences (NCATS), 2013).
The campaign covered roughly 340,000 compounds. About 6,400 (1.9%) were called active. Another 4% or so got no clear call; they are omitted. This is one part of a sample in which actives are shown more often than they occur. Calls follow the shape of the dose curve; as a rule, active = well fitted falling curve with a large enough effect; inconclusive = small, poorly fitted or top-dose-only effect; inactive = no such curve, though single readings can be large or run the other way.

What follows are molecules tested against ATP-dependent Clp protease proteolytic subunit (Bacillus subtilis (strain 168)) (UniProt P80244) (assay: qHTS Assay for Activators of ClpP). Details: purified B. subtilis ClpP, FRET peptide cleavage, 20 min; series mostly up to 57.5 µM; activity change, negative = active: at the top concentration.
ATP-dependent Clp protease proteolytic subunit (Bacillus subtilis (strain 168)), sequence (P80244 whole entry, looked up): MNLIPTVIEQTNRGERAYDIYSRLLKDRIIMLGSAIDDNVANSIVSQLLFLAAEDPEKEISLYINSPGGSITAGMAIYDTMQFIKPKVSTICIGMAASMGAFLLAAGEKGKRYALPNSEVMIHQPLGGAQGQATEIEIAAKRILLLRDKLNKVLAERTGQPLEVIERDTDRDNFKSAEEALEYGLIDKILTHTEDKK
Method in brief: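 Buffer: 100 mM Tris/HCl pH8, 100 mM KCl, 0.05% low protease BSA, 2.5% glycerol, 0.01% Tween-20. ClpP 10 microg/mL final; 20 min RT; delta FRET normalized to ADEP and DMSO controls.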
Also: the source files actives as falling curves though it sought activators and does not explain the sign; nearly all actives have a fitted effect of over 65% in size.
Potency is read from the fitted curve at half-maximal effect.

Row | Structure (SMILES) | activity change, negative = active | Potency
1 | CCCCC(CCCC)c1ccc(C=Nc2ccc(/C=C/c3ccnc4ccccc34)cc2)cc1 | -3.34% (inactive) | –
2 | O=C(N/N=C\C1CC=CCC1)c1ccc(Br)o1 (stereo not drawn) | -1.65% (inactive) | –
3 | CC1=C(C(=O)N2CCOCC2)CC(CC(=O)NCc2cccs2)C(=O)N1CCCN1CCCC1=O (stereo not drawn) | -0.996% (inactive) | –
4 | COc1ccc(S(=O)(=O)N[C@@H]2C=C[C@@H](CC(=O)N3CCc4ccccc4C3)O[C@@H]2CO)cc1 | 0.958% (inactive) | –
5 | O=C(/C=C/c1ccc(Cl)cc1)Nc1ccc(S(=O)(=O)Nc2ncccn2)cc1 | 1.87% (inactive) | –
6 | Nc1nnc(SCC(=O)Nc2ccc3nc(SCC(=O)Nc4ccccc4)sc3c2)s1 | 0.518% (inactive) | –
7 | Cc1ccc2c(c1)c1ncn(Cc3ccc(F)cc3)c(=O)c1n2C | 3.72% (inactive) | –
8 | COCCCNC(=O)c1ccc(-c2c(C)noc2C)c2ccoc12 | -22.5% (inactive) | –
9 | COc1ccccc1-c1sc2ccccc2c1C#CC1(O)CCCCC1 | -0.0591% (inactive) | –
10 | CCN(C(=O)Nc1cccc2ccccc12)c1ccccc1 | 4.17% (inactive) | –
11 | Cc1cc2nc(-c3ccc(F)cc3)c(Cc3ccsc3)n2c(C)c1Br | -3.99% (inactive) | –
12 | c1ccc(CCc2ccccn2)cc1 | -10.1% (inactive) | –
13 | COc1ccc(N2CCN(C(c3cc4ccc(C)cc4[nH]c3=O)c3nnnn3C3CCCC3)CC2)cc1 (stereo not drawn) | -8.89% (inactive) | –
14 | CC(=O)N1CCN(c2ccc(NCc3ccc(C(C)C)cc3)cc2)CC1 | -2.79% (inactive) | –
15 | C[C@@H]1CN([C@@H](C)CO)C(=O)c2c(c3ccccc3n2C)-c2ccccc2CO[C@H]1CN(C)C(=O)C1CC1 | -28.9% (inactive) | –
16 | Cc1ccccc1CN1CCN(CC(=O)NCc2ccccn2)C1=O | -0.209% (inactive) | –
17 | O=C1NC[C@H](Cc2ccc(O)cc2)N(C[C@H]2CCCN2C[C@H](Cc2ccccc2)N2C[C@H](Cc3ccccc3)N(CCc3ccccc3)C(=O)C2=O)C1=O | -3.18% (inactive) | –
18 | Cc1ccc2c(c1)c1ncn(CCC3=CCCCC3)c(=O)c1n2C | -29.4% (inactive) | –
19 | c1cc(-c2ccc3[nH]ccc3c2)n2ccnc2c1 | 4.02% (inactive) | –
20 | CCN1C(=O)[C@H]2[C@@H](c3ccc(C(F)(F)F)cc3)N[C@]3(CCCN(Cc4ccc(Br)cc4)C3=O)[C@H]2C1=O | -0.527% (inactive) | –
21 | O=C(CSc1ccccc1)Nc1cccc(S(=O)(=O)N2CCOCC2)c1 | 1% (inactive) | –
22 | COc1ccc(-c2ccnc(SCC(=O)N3CCOCC3)n2)cc1 | – | 15.8 µM (active)
23 | CCOC(=O)CSC1=Nc2ccccc2C2=NC(CCC(=O)NCc3ccc(F)cc3)C(=O)N12 (stereo not drawn) | 4.54% (inactive) | –
24 | COc1ccc2c(c1)C(C)=CC(C)(C)N2C(=O)CNCc1ccc2c(c1)OCO2 | 2.1% (inactive) | –
25 | O=C(OC1CC2CC1[C@H]1CCCCN1C2=O)N1CCOCC1 (stereo partly drawn) | 1.07% (inactive) | –

Row | Structure (SMILES) | activity change, negative = active | Potency
26 | CCC(=O)Nc1c(S(=O)(=O)c2ccccc2)c2nc3ccccc3nc2n1Cc1ccccc1 | – | 14.1 µM (active)
27 | Cc1ccc(-c2ccc(CN3C(C(C)C)C(=O)N(Cc4cn(CCC5OCCO5)nn4)CCS3(=O)=O)cc2)cc1 (stereo not drawn) | -0.425% (inactive) | –
28 | COc1ccc(C(=O)Nc2c(Cl)cc(Cl)cc2C(=O)N2CCC(C)CC2)cc1 | – | 15.8 µM (active)
29 | O=C(COc1ccc2c3c(c(=O)oc2c1)CCC3)NC1CCCCC1 | – | 14.1 µM (active)
30 | CCCNC(=S)N1CCC(NC(=O)C23CC4CC(CC(C4)C2)C3)CC1 | 1.09% (inactive) | –
31 | OC[C@@H]1CN(Cc2cccs2)C[C@H](n2cnc3c(NC4CCCC4)ncnc32)O1 | -2.11% (inactive) | –
32 | CCOc1cc(C2C(C(=O)OC)=CN(C3CCCC3)C=C2C(=O)OC)cc(Br)c1O | – | 31.6 µM (active)
33 | CCOC(=O)C1=CC[C@@H](c2ccccc2)N(S(=O)(=O)c2ccc(C)cc2)[C@H]1c1cccc(OC)c1 | -0.37% (inactive) | –
34 | CCN(C(=O)COc1cccnc1[N+](=O)[O-])C1CCS(=O)(=O)C1 (stereo not drawn) | – | 28.2 µM (active)
35 | N#CCCN(C(=O)COC(=O)c1ccc(S(=O)(=O)N2CCCCCC2)cc1)c1ccccc1 | 1.35% (inactive) | –
36 | O=C(Cc1ccccc1)NCc1ccc(F)cc1 | 3.53% (inactive) | –
37 | Cc1ccc(-c2nn(-c3ccccc3)cc2CN(Cc2ccccc2)C(=O)CCC(=O)O)o1 | – | 22.4 µM (active)
38 | COCCn1nnnc1C(c1ccccc1Cl)N1CCN(c2ccccc2OC)CC1 (stereo not drawn) | 16.9% (inactive) | –
39 | COc1ccc(-c2nc(=N)sn2-c2ccccc2)cc1 | -2.14% (inactive) | –
40 | CCCCCNC(=O)C1C(=O)Nc2ccccc2C(=O)N1C(C)(C)C (stereo not drawn) | -9.04% (inactive) | –
41 | CCc1nnc(SCC(=O)Nc2cc(OC)ccc2OC)nc1CC | 0.955% (inactive) | –
42 | COc1ccc(-c2[nH]nc(-c3ccccc3)c2-c2nc3ccccc3[nH]2)cc1 | – | 25.1 µM (active)
43 | O=C(COC(=O)C1(c2ccc(F)cc2)CCCC1)N1CCNC1=O | -1.05% (inactive) | –
44 | O=C1CC(c2ccccc2)CC2=C1C(c1ccco1)n1nc(C(F)(F)F)nc1N2 (stereo not drawn) | 4.45% (inactive) | –
45 | O=C1CCCN1CCCNc1ncnc2c1[nH]c1ccccc12 | – | 22.4 µM (active)
46 | CC(C)N1C(=O)c2ccccc2NC(=O)C1C(=O)NCc1cccs1 (stereo not drawn) | -9.21% (inactive) | –
47 | CCOC(=O)[C@]12CCCC=C1N(CCC1=CCCCC1)C(=O)[C@H](CC(=O)N1CCSCC1)C2 | 0.986% (inactive) | –
48 | O=C(CC1Nc2ccccc2NC1=O)Nc1ccccc1 (stereo not drawn) | -1.78% (inactive) | –
49 | COC(=O)[C@@]12C[C@@H](CC(=O)NCCCCc3ccccc3)C(=O)N(Cc3ccccc3)C1=CCC(C)(C)C2 | -1.89% (inactive) | –
50 | CCc1nc2c(OCc3ccc(Cl)cc3Cl)cccn2c1N(C)C(=O)C(C)C | 1.42% (inactive) | –

Row | Structure (SMILES) | activity change, negative = active | Potency
51 | O=C(C=CC(=O)Nc1ccc(F)cc1F)Nc1ccc(F)cc1F | 0.87% (inactive) | –
52 | CC(CN1CCOCC1)OC(=O)c1ccc(Cl)cc1Cl (stereo not drawn) | 1.92% (inactive) | –
53 | CCCC(=O)N1CCC1(C)C(=O)Nc1ccc(-n2cncn2)cc1 (stereo not drawn) | -3.69% (inactive) | –
54 | CCC(C(=O)NCc1ccccc1)n1c(Cc2cc(F)cc(F)c2)nc2ccccc21 (stereo not drawn) | -1.02% (inactive) | –
55 | OCCC#Cc1ccc(N2C(c3ccsc3)=Cc3ccc(F)cc3C2c2c[nH]c3ccccc23)cc1 (stereo not drawn) | 2.41% (inactive) | –
56 | Cc1cc(C)cc(OCC(=O)NNC(=O)c2cc3ccccc3oc2=O)c1 | -8.32% (inactive) | –
57 | Cc1ccc(Sc2ccc(NC(=O)c3ccc(F)cc3)cc2C#N)cc1 | 4.22% (inactive) | –
58 | CCCc1nc2c3ccccc3ccn2c1Cc1ccccc1C(F)(F)F | 4.9% (inactive) | –
59 | COc1cccc(-c2cc3nc(NCc4ccccc4OC)n(C)c(=O)c3s2)c1 | 4.47% (inactive) | –
60 | O=C(OCC(=O)N1CCN(C(=O)c2ccco2)CC1)c1c(Cl)cccc1Cl | – | 31.6 µM (active)
61 | CCOC(=O)[C@]12CCCC=C1N(CCC1=CCCCC1)C(=O)[C@H](CC(=O)N1CCN(C(=O)c3ccco3)CC1)C2 | -1.83% (inactive) | –
62 | Cc1cccc(C)c1-n1nnnc1C(CCc1ccccc1)N1CCN(C/C=C/c2ccccc2)CC1 (stereo not drawn) | 2.81% (inactive) | –
63 | Cc1ccc(-c2nc3c(C)cc(Br)cn3c2Cc2ccccc2)cc1 | -4.79% (inactive) | –
64 | O=C(CCCn1c(=O)[nH]c2cc(Cl)ccc2c1=O)NCCN1CCN(c2ccccc2)CC1 | -0.7% (inactive) | –
65 | O=C1NC[C@H](CCCCN2CCN(CCc3ccccc3)C(=O)C2=O)N(CC2CCCCC2)C1=O | -1.02% (inactive) | –
66 | O=C(CSCc1cccs1)N1CCCC1 | 0.795% (inactive) | –
67 | CC1=CC(C)(C)N(C(=O)CSc2nnc(-c3ccccc3)o2)c2ccc(C)cc21 | -0.107% (inactive) | –
68 | CCc1nc2ccc(C(=O)N3CCN(c4cc(Cl)ccc4C)CC3)cc2nc1CC | -26.7% (inactive) | –
69 | CS(=O)(=O)c1ccc(Cl)c(NC(=O)COC(=O)c2ncc(Cl)c(Cl)c2Cl)c1 | – | 14.1 µM (active)
70 | CCOC(=O)[C@]12CCCC=C1N(CCC1=CCCCC1)C(=O)[C@H](CC(=O)NCCCOC)C2 | 1.11% (inactive) | –
71 | COCCCNC(=O)Cn1cc(C(=O)C2CC2)c2ccccc21 | 0.52% (inactive) | –
72 | COCCNc1ncnc2c1c(-c1ccccc1)cn2-c1ccc(C)c(Cl)c1 | -8.2% (inactive) | –
73 | COc1ccccc1CC(=O)Nc1ccc([N+](=O)[O-])cc1OC | – | 7.08 µM (active)
74 | CCn1c2ccccc2c2cc(NC(=O)COC(=O)c3cc(S(=O)(=O)N4CCCCC4)ccc3Cl)ccc21 | – | 10 µM (active)
75 | O=C(COC(=O)c1ccc(F)cc1)Nc1ccc2c(c1)OCO2 | – | inactive

Row | Structure (SMILES) | activity change, negative = active | Potency
76 | Cc1cccc(-c2nnc(SC(C)C(=O)Nc3ccccc3)n2C)c1 (stereo not drawn) | -2.03% (inactive) | –
77 | O=C(C[n+]1ccncc1)c1ccc2c(c1)CCCC2 | 0.453% (inactive) | –
78 | COC(=O)[C@@]12C[C@@H](CC(=O)NCc3cccc(C(F)(F)F)c3)C(=O)N(Cc3ccco3)C1=CCC(C)(C)C2 | 1.62% (inactive) | –
79 | CCOC(=O)CSc1nnc(CNC(=O)c2ccco2)n1-c1ccc(F)cc1 | -4.96% (inactive) | –
80 | O[C@H]1C[C@H](c2ccc(Cl)cc2)N(Cc2cccs2)C[C@@H]1n1cc(C2CC2)nn1 | -2.04% (inactive) | –
81 | COc1ccc2oc(=O)c(C(=O)NCc3ccccn3)cc2c1 | – | 10 µM (active)
82 | CCCNC(=O)c1ccc(N2CCC3(CC2)CC(c2cccc(Br)c2)=NO3)c(NC(=O)c2ccco2)c1 | -27.6% (inactive) | –
83 | C=CCOc1ccccc1CNn1c(C)n[nH]c1=S | -5.37% (inactive) | –
84 | CCOC1=C2[C@@H](CN(S(=O)(=O)c3ccc(C)cc3)[C@H]2c2ccccc2F)[C@H]2C(=O)N(Cc3ccccc3)C(=O)[C@H]2C1 | -5.97% (inactive) | –
85 | Cc1nc2ccccc2nc1CC(O)(c1ccccc1)c1ccccc1 | 1.05% (inactive) | –
86 | CC1(C(=O)NCc2ccccc2)CSCC(=O)N1CCCn1ccnc1 (stereo not drawn) | -0.215% (inactive) | –
87 | Cc1cccn2c(=O)c3cc(C(=O)N4COCC4(C)C)n(C)c3nc12 | – | 28.2 µM (active)
88 | CC(=O)Nc1cccc(-c2cc(NC(C)=O)c3ncc(-c4ccccc4)n3c2)c1 | 5.02% (inactive) | –
89 | Cc1ccc(CC2(C)C(=O)Nc3ccc(OC(F)(F)F)cc32)cc1 (stereo not drawn) | -1.95% (inactive) | –
90 | CCn1c2ccccc2c2cc(NC(=O)COC(=O)c3ccccc3Br)ccc21 | -3.15% (inactive) | –
91 | COc1ccccc1-c1cc2nc(NCc3cccc(Cl)c3)ccn2n1 | 4.4% (inactive) | –
92 | CN1CCN(C(=O)c2ccc(-c3cc4nc(NCc5cccnc5)n(C)c(=O)c4s3)cc2)CC1 | 4.86% (inactive) | –
93 | O=C(O)c1cc(S(=O)(=O)N(Cc2ccccc2)c2cccc(C(F)(F)F)c2)ccc1Cl | 0.0784% (inactive) | –
94 | CCOC(=O)c1[nH]c2ccc(OC)cc2c1NC(=O)N1CCOCC1 | – | 25.1 µM (active)
95 | CN(C)CCCNC(=O)c1ccc2[nH]c3ccccc3c2c1 | – | 12.6 µM (active)
96 | CCN(CCCNC(=O)c1cc2c(=O)n(CC)c3ccccc3c2s1)Cc1ccccc1 | – | 3.55 µM (active)
97 | CCCNc1ncnc2c1c(-c1ccccc1)cn2-c1ccc(OCC)cc1 | – | 25.1 µM (active)
98 | COc1ccc2[nH]c3c(=O)n(Cc4ccco4)cnc3c2c1 | – | 25.1 µM (active)
